Results published in PubChem BioAssay (NCI).
This is part of a sample that, as a whole, favours compounds with a hit. Of some 83,000 tested, about 20% had one in any assay.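 Assay: single dose, 48 h. Readout: percent growth (0 = no net growth; negative = cell death). Active: <10.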 Activity calls are given as the source filed them.

How the values were obtained:
Experiment in all cases: NCI-60 one-dose screen, 48 h (100 = growth as untreated, 0 = no growth, -100 = all killed)
Conditions in all cases: 10 µM unless noted
MOLT-4 leukemia = system: MOLT-4 leukemia
RPMI-8226 leukemia = system: RPMI-8226 leukemia
OVCAR-8 ovarian = system: OVCAR-8 ovarian
OVCAR-5 ovarian = system: OVCAR-5 ovarian
OVCAR-4 ovarian = system: OVCAR-4 ovarian
SK-OV-3 ovarian = system: SK-OV-3 ovarian
IGROV1 ovarian = system: IGROV1 ovarian
OVCAR-3 ovarian = system: OVCAR-3 ovarian
HS 578T breast = system: HS 578T breast
NCI/ADR-RES ovarian = system: NCI/ADR-RES ovarian
T-47D breast = system: T-47D breast
BT-549 breast = system: BT-549 breast
MDA-MB-435 melanoma = system: MDA-MB-435 melanoma
SW-620 colon = system: SW-620 colon
MCF7 breast = system: MCF7 breast
HCT-116 colon = system: HCT-116 colon
HCC-2998 colon = system: HCC-2998 colon
KM12 colon = system: KM12 colon

Measured: growth

C[C@]12CCc3sc(-c4cccc(F)c4)nc3C1=CC[C@@H]1[C@@H]2CC[C@]2(C)C(=O)CC[C@@H]12
inactive: OVCAR-8 ovarian 28.5% | OVCAR-5 ovarian 87.2% | OVCAR-4 ovarian 65.1% | SK-OV-3 ovarian 17.9% | HS 578T breast 27.4% | NCI/ADR-RES ovarian 68.3% | BT-549 breast 23.2% | MDA-MB-435 melanoma 49.2% | MCF7 breast 10.8% | HCC-2998 colon 79.5% | KM12 colon 46.5%
active: MOLT-4 leukemia 5.82% | RPMI-8226 leukemia -2.88% | IGROV1 ovarian 0.597% | OVCAR-3 ovarian 7.89% | T-47D breast 3.07% | SW-620 colon 3.81% | HCT-116 colon 0.513%

Cc1ccc(Nc2nc3c(s2)C2=CC[C@@H]4[C@H](CC[C@]5(C)C(=O)CC[C@@H]45)[C@@]2(C)CC3)cc1
active: RPMI-8226 leukemia -15.8% | SW-620 colon 0.485% | HCT-116 colon -25.4%
inactive: MOLT-4 leukemia 12.3% | OVCAR-8 ovarian 58.4% | OVCAR-5 ovarian 72.4% | OVCAR-4 ovarian 44.8% | SK-OV-3 ovarian 36.6% | IGROV1 ovarian 65% | OVCAR-3 ovarian 16.7% | HS 578T breast 28.1% | NCI/ADR-RES ovarian 57.2% | T-47D breast 43.8% | BT-549 breast 24.7% | MDA-MB-435 melanoma 44.3% | MCF7 breast 13.9% | HCC-2998 colon 78.2% | KM12 colon 34.7%

CCCCN1CCCC[C@@H]1C(=O)N[C@H](C(=O)N(C)[C@H](CCc1nc(C(=O)N[C@@H](Cc2ccccc2)C[C@H](C)C(=O)OC)cs1)C(C)C)[C@@H](C)CC
active: MDA-MB-435 melanoma -30%
inactive: MOLT-4 leukemia 34.7% | RPMI-8226 leukemia 28.6% | OVCAR-8 ovarian 80.9% | OVCAR-5 ovarian 101% | OVCAR-4 ovarian 56.9% | SK-OV-3 ovarian 49.9% | IGROV1 ovarian 48.9% | OVCAR-3 ovarian 13.8% | HS 578T breast 76% | NCI/ADR-RES ovarian 65.7% | T-47D breast 44.2% | BT-549 breast 36.4% | SW-620 colon 63.7% | MCF7 breast 18.5% | HCT-116 colon 31.6% | HCC-2998 colon 61.7% | KM12 colon 28%

CC(C)(NC(=O)O[C@@H]1CN2CCC1CC2)c1csc(-c2ccc(F)cc2)n1
inactive: MOLT-4 leukemia 91.3% | RPMI-8226 leukemia 103% | OVCAR-8 ovarian 102% | OVCAR-5 ovarian 96.2% | OVCAR-4 ovarian 97.4% | SK-OV-3 ovarian 99.6% | IGROV1 ovarian 101% | OVCAR-3 ovarian 109% | HS 578T breast 98.2% | NCI/ADR-RES ovarian 96.8% | T-47D breast 88.3% | BT-549 breast 101% | MDA-MB-435 melanoma 99.1% | SW-620 colon 99.2% | MCF7 breast 90.3% | HCT-116 colon 95.5% | HCC-2998 colon 102% | KM12 colon 101%

CN1C(=O)N[C@H]2[C@@H]3NC(=O)c4ccc(Br)n4[C@@H]3C[C@]21O
active: MOLT-4 leukemia -9.97% | RPMI-8226 leukemia -23.2% | OVCAR-8 ovarian -12.4% | OVCAR-5 ovarian -2.49% | OVCAR-4 ovarian -13.9% | SK-OV-3 ovarian -2.3% | IGROV1 ovarian -13.9% | OVCAR-3 ovarian -28.7% | HS 578T breast -28.5% | T-47D breast -10.6% | BT-549 breast -47.8% | MDA-MB-435 melanoma -30.6% | SW-620 colon -4.51% | MCF7 breast -4.96% | HCT-116 colon -17.1% | HCC-2998 colon -24.1% | KM12 colon -12.8%
inactive: NCI/ADR-RES ovarian 48.6%

CN1CCC(O)(c2ccc(F)cc2)C(C(=O)c2ccc(F)cc2)C1 (stereo not given)
inactive: MOLT-4 leukemia 94.2% | OVCAR-8 ovarian 102% | OVCAR-5 ovarian 93.2% | OVCAR-4 ovarian 102% | SK-OV-3 ovarian 102% | IGROV1 ovarian 96.3% | OVCAR-3 ovarian 111% | HS 578T breast 101% | NCI/ADR-RES ovarian 103% | T-47D breast 94.7% | BT-549 breast 96% | MDA-MB-435 melanoma 110% | SW-620 colon 99% | MCF7 breast 85.3% | HCT-116 colon 101% | HCC-2998 colon 101% | KM12 colon 105%
active: RPMI-8226 leukemia -9.61%

CCCCOc1ccc(C(N)Cc2ccccc2)cc1 (stereo not given)
inactive: MOLT-4 leukemia 85.5% | RPMI-8226 leukemia 80.5% | OVCAR-8 ovarian 97.6% | OVCAR-5 ovarian 95.9% | OVCAR-4 ovarian 107% | SK-OV-3 ovarian 114% | IGROV1 ovarian 88.2% | OVCAR-3 ovarian 102% | HS 578T breast 91% | NCI/ADR-RES ovarian 105% | T-47D breast 92.5% | BT-549 breast 101% | MDA-MB-435 melanoma 43.2% | SW-620 colon 87.5% | MCF7 breast 81.7% | HCT-116 colon 86.4% | HCC-2998 colon 29.9% | KM12 colon 98.5%

C/C(=C\c1ccn(-c2ccccc2N)n1)[C@@H]1C[C@@H]2O[C@]2(C)CCC[C@H](C)[C@H](O)[C@@H](C)C(=O)C(C)(C)[C@@H](O)CC(=O)O1
inactive: MOLT-4 leukemia 12.4% | RPMI-8226 leukemia 15.3% | OVCAR-8 ovarian 26.2% | OVCAR-5 ovarian 31.6% | OVCAR-4 ovarian 51.2% | SK-OV-3 ovarian 40.2% | IGROV1 ovarian 41.5% | T-47D breast 36.4% | BT-549 breast 15% | SW-620 colon 38.3% | MCF7 breast 18.6% | HCT-116 colon 12.1% | KM12 colon 14.6%
active: OVCAR-3 ovarian -2.9% | HS 578T breast 7.14% | NCI/ADR-RES ovarian -4.02% | MDA-MB-435 melanoma -46.6% | HCC-2998 colon 3.48%

CCCCN(CCCC)P(=O)(Oc1ccccc1)Oc1ccccc1
inactive: MOLT-4 leukemia 39.4% | RPMI-8226 leukemia 54.4% | OVCAR-8 ovarian 84.1% | OVCAR-5 ovarian 94.1% | OVCAR-4 ovarian 51.5% | SK-OV-3 ovarian 66.7% | IGROV1 ovarian 57.3% | OVCAR-3 ovarian 87.2% | HS 578T breast 85.3% | NCI/ADR-RES ovarian 51.4% | T-47D breast 47.4% | BT-549 breast 73.5% | MDA-MB-435 melanoma 71.4% | SW-620 colon 52% | MCF7 breast 48.4% | HCT-116 colon 29.2% | HCC-2998 colon 83.7% | KM12 colon 58.6%

CC(=O)[C@H]1CC[C@H]2[C@@H]3CC[C@H]4C[C@H](N)CC[C@]4(C)[C@H]3CC[C@]12C
inactive: MOLT-4 leukemia 61.7% | RPMI-8226 leukemia 58.9% | OVCAR-8 ovarian 90% | OVCAR-5 ovarian 82.7% | OVCAR-4 ovarian 84.1% | SK-OV-3 ovarian 109% | IGROV1 ovarian 81.6% | OVCAR-3 ovarian 74.5% | HS 578T breast 82% | NCI/ADR-RES ovarian 89.4% | T-47D breast 91% | BT-549 breast 70.5% | MDA-MB-435 melanoma 65.1% | SW-620 colon 72.2% | MCF7 breast 70.6% | HCT-116 colon 40.6% | HCC-2998 colon 92.8% | KM12 colon 80.2%

COc1ccc(/C=C\c2cc(OC)c(OC)c(OC)c2)cc1NC(=O)/C=C/c1ccc(OC)c(OC)c1
inactive: MOLT-4 leukemia 17.3% | RPMI-8226 leukemia 53.6% | OVCAR-8 ovarian 44.4% | OVCAR-5 ovarian 55.4% | OVCAR-4 ovarian 58.7% | IGROV1 ovarian 55.1% | HS 578T breast 31.3% | T-47D breast 40.2% | BT-549 breast 39.1% | SW-620 colon 39.2% | MCF7 breast 21.3% | HCT-116 colon 25% | KM12 colon 27.3%
active: SK-OV-3 ovarian -19.5% | OVCAR-3 ovarian 1.59% | NCI/ADR-RES ovarian -8.84% | MDA-MB-435 melanoma -51.4% | HCC-2998 colon -3.07%

CC1=C(O)[C@@](C)(CCCCC[C@H](C)CCCCc2ccc(O)cc2)OOC1=O
active: IGROV1 ovarian -11.1%
inactive: MOLT-4 leukemia 86% | RPMI-8226 leukemia 85% | OVCAR-8 ovarian 93.4% | OVCAR-5 ovarian 103% | OVCAR-4 ovarian 100% | SK-OV-3 ovarian 106% | OVCAR-3 ovarian 86.5% | HS 578T breast 98.1% | NCI/ADR-RES ovarian 88.5% | T-47D breast 89% | BT-549 breast 97.4% | MDA-MB-435 melanoma 82.6% | SW-620 colon 109% | MCF7 breast 98.8% | HCT-116 colon 88.6% | HCC-2998 colon 115% | KM12 colon 90.1%

COc1cccc2c1c(C(=O)C(=O)Nc1ccn[nH]1)cn2Cc1ccc(F)cc1
inactive: MOLT-4 leukemia 97.5% | RPMI-8226 leukemia 96.8% | OVCAR-8 ovarian 101% | OVCAR-5 ovarian 91.2% | OVCAR-4 ovarian 110% | SK-OV-3 ovarian 95.9% | IGROV1 ovarian 84.7% | OVCAR-3 ovarian 106% | HS 578T breast 100% | NCI/ADR-RES ovarian 109% | T-47D breast 104% | BT-549 breast 114% | MDA-MB-435 melanoma 121% | SW-620 colon 102% | MCF7 breast 92.3% | HCT-116 colon 103% | HCC-2998 colon 39.6% | KM12 colon 105%

CCCCCN(CCCCC)CC(O)c1cc(Cl)ccc1OC (stereo not given)
active: RPMI-8226 leukemia 0.775% | IGROV1 ovarian 2.26% | HCT-116 colon 4.09%
inactive: MOLT-4 leukemia 34.9% | OVCAR-8 ovarian 63.1% | OVCAR-5 ovarian 53.7% | OVCAR-4 ovarian 42.9% | SK-OV-3 ovarian 53.6% | OVCAR-3 ovarian 28.6% | HS 578T breast 50.1% | NCI/ADR-RES ovarian 32.4% | T-47D breast 35% | BT-549 breast 79.8% | MDA-MB-435 melanoma 42.8% | SW-620 colon 25% | MCF7 breast 15.8% | HCC-2998 colon 17.2% | KM12 colon 29.8%

Cc1ccc2c(C(C[N+](=O)[O-])c3cccs3)c(-c3ccccc3)[nH]c2c1 (stereo not given)
active: HS 578T breast -11.7% | MDA-MB-435 melanoma -31.1%
inactive: MOLT-4 leukemia 16.2% | RPMI-8226 leukemia 11.8% | OVCAR-8 ovarian 33% | OVCAR-5 ovarian 58.8% | OVCAR-4 ovarian 38% | SK-OV-3 ovarian 22.7% | IGROV1 ovarian 31.4% | OVCAR-3 ovarian 10.2% | NCI/ADR-RES ovarian 11.7% | T-47D breast 14.6% | BT-549 breast 33.8% | SW-620 colon 18.5% | MCF7 breast 17.8% | HCT-116 colon 23.2% | HCC-2998 colon 40.3% | KM12 colon 21.4%
